Test results from the supplement of paper PMC8726507.
A number with no mark means an inactive call.

Each molecule was assayed on Plasmodium falciparum NF54-HGL (transmission to Anopheles stephensi) (assay: percentage of barcode signal found in uninfected mosquitoes (transmission-blocking activity); higher = stronger blocking of transmission to mosquito, active = 80 or more). Conditions: 10 µM; gametocyte preincubation time 24 h; readout time post-feed 8 days.
Method: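 The mixture was fed to Anopheles stephensi in 96-well plates as blood meals tagged with DNA-barcoded Asaia bacteria. Eight days later, mosquitoes were classed infected or uninfected by luminescence (mean + 5 SD of unfed controls). Barcodes were quantified by Luminex MagPlex-TAG in the pooled uninfected and infected Asaia cultures, background-corrected, and the score is % of barcode signal in uninfected mosquitoes = 100*Iu/(Iu+Ii).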
For `CC(Oc1ccccc1)C(=O)Nc1nc(-c2ccccn2)cs1` (stereo not drawn), the “percentage of barcode signal found in uninfected mosquitoes” value (shortened to “percentage of barcode signal found”) was 84.2% (active). With `COc1ccc(-c2cnc3ccc(N4CCCC4)nn23)cc1OC` the “percentage of barcode signal found” value was 75.3%. With `COc1ccc(-c2cnc3ccc(NCc4ccc(S(N)(=O)=O)cc4)nn23)cn1` the “percentage of barcode signal found” value was 68.2%. For `CCC(=O)Nc1ccccc1C(=O)Nc1ccccn1`, the “percentage of barcode signal found” value was 50%. `Cc1cc2ccccc2n1CC(=O)N1CC(C(=O)N2CCCCC2)Oc2ccccc21` (stereo not drawn) was tested, and the “percentage of barcode signal found” value was 34.8%. For `COCC(C)NC(=O)CSc1ncnc2sc(-c3ccccc3)cc12` (stereo not drawn), the “percentage of barcode signal found” value was 47.4%. For `Cc1nnc(NCc2cccc(Cl)c2)c2ccccc12`, the “percentage of barcode signal found” value was 34.2%. With `CC(C)C(C(=O)Nc1ccc(S(=O)(=O)N(C)C)cc1)c1ccc(Cl)cc1` (stereo not drawn) the “percentage of barcode signal found” value was 49.7%. In the case of `Cn1ncc2c(N3CCOCC3)nc(NCCc3c[nH]c4ccccc34)nc21`, the “percentage of barcode signal found” value is reported as 64.2%. In the case of `O=C(NC1=NCCS1)c1sc2cc(F)ccc2c1Cl`, the “percentage of barcode signal found” value is reported as 5.7%. `Cc1cc(C(=O)Nc2cnn(Cc3ccc(Cl)cc3Cl)c2)no1` was tested, and the “percentage of barcode signal found” value was 42.7%. For `COc1ccc(-c2onc(C(F)(F)F)c2-c2ccc(Cl)cc2)c(O)c1`, the “percentage of barcode signal found” value was 25.2%. With `COc1ccc(-c2nc(-c3cccc(NC(=O)Cc4ccc(F)cc4)c3)no2)cc1OC` the “percentage of barcode signal found” value was 5.39%. `C[C@]1(O)C[C@@H](c2nc(-c3ccc4ccc(-c5ccccc5)nc4c3)c3c(N)nccn32)C1` was tested, and the “percentage of barcode signal found” value was 80.6% (active). `Nc1ncnc2c1c(Cc1cccc3ccccc13)nn2CC1CCNCC1` was tested, and the “percentage of barcode signal found” value was 74.2%. For `c1csc(-c2cnc3sc(NCC4CCOCC4)nn23)c1`, the “percentage of barcode signal found” value was 38.7%. `CC(C)C(NC(=O)Cc1cccc2ccccc12)C(=O)Nc1cccc(C#N)c1` (stereo not drawn) was tested, and the “percentage of barcode signal found” value was 53.4%. With `Cc1cnc(CCNC(=O)c2cc(-c3ccc(Cl)cc3)cs2)[nH]1` the “percentage of barcode signal found” value was 7.14%. `CN1CCN(c2nccc3nc(-c4ccc(F)c(F)c4)[nH]c23)CC1` was tested, and the “percentage of barcode signal found” value was 97.2% (active). `COc1cc2ncnc(NC3CCN(Cc4ccccc4)CC3)c2cc1OC` was tested, and the “percentage of barcode signal found” value was 31%.

Same assay, conditions: 20 µM; gametocyte preincubation time 24 h; readout time post-feed 8 days
`CCc1ccc(S(=O)(=O)Nc2cc(CN3CCN(CCC(C)C)CC3)ccc2C)cc1` was tested, and the “percentage of barcode signal found” value was 22.9%. `CCCCCCCCCCCCCCCCOP(=O)([O-])OCC[N+](C)(C)C` was tested, and the “percentage of barcode signal found” value was -0.352%. With `CCn1ncc2c(NC3CCOCC3)c(CNC(=O)c3ccnn3C)c(C)nc21` the “percentage of barcode signal found” value was 91.2% (active). With `COc1ccc2nccc(NC(=O)C3CCN(CCc4ccc(Cl)cc4)CC3)c2n1` the “percentage of barcode signal found” value was 5.62%. In the case of `CC(C)(C(=O)Nc1ccc(F)cc1)n1cc(-c2ccccc2F)cn1`, the “percentage of barcode signal found” value is reported as 0.429%. For `CCC(Sc1nc2ccccc2o1)C(=O)Nc1nnc(C)s1` (stereo not drawn), the “percentage of barcode signal found” value was -0.757%. `FC(F)(F)c1cc(NCCc2ccccc2)nc(-c2ccccn2)n1` was tested, and the “percentage of barcode signal found” value was 62.2%. `COc1cc(OC)cc(C(=O)NCC2Cc3cc(Cl)cc(-c4ccncc4)c3O2)c1` (stereo not drawn) was tested, and the “percentage of barcode signal found” value was 1.01%. With `Cc1nc(-c2ccccn2)nc(N(C)CCc2ccccc2)c1Cl` the “percentage of barcode signal found” value was 92% (active). `Cc1cc(C)n(-c2ccc(NC(=O)C3CCN(Cc4cnc(C)s4)CC3)cc2)n1` was tested, and the “percentage of barcode signal found” value was 1.19%. With `CNC(=O)C1Cc2c([nH]c3cc(Cl)ccc23)C2(CCN(CCc3ccccc3)CC2)N1` (stereo not drawn) the “percentage of barcode signal found” value was 87.5% (active). `COc1ccc(C(=N)N)cc1-c1cn(-c2ccc(C(=N)N)cc2)nn1` was tested, and the “percentage of barcode signal found” value was 2.56%. For `O=C(NCCN1CCCC1)c1cc(NCCN2CCOCC2)nc2ccc(Cl)cc12`, the “percentage of barcode signal found” value was 88% (active). In the case of `COc1cccc(NC(=O)c2c(NC(=O)c3cccnc3)sc3c2CCC3)c1`, the “percentage of barcode signal found” value is reported as 34.2%. `CS(=O)(=O)N1CCC(Cn2nc(Cc3cccc4ccccc34)c3c(N)ncnc32)CC1` was tested, and the “percentage of barcode signal found” value was 28.2%. `CCCCS(=O)(=O)Nc1ccc2cnn(C)c2c1` was tested, and the “percentage of barcode signal found” value was 4.19%. With `Clc1cccc(CO[C@H]2CCc3ccccc3[C@@H]2n2ccnn2)c1` the “percentage of barcode signal found” value was -1.12%. `NCC(c1cccs1)S(=O)(=O)c1ccccc1` (stereo not drawn) was tested, and the “percentage of barcode signal found” value was 17.5%.
